Autofluor counter = flagged as autofluorescent in microsphere protease counterscreen. compound autofluorescence counterscreen, microsphere flow cytometry; active compounds read high. fluorescence intensity (test concentration not listed). actives 3.1% (n = 360,000); in the data active = fluorescence intensity above about 16000; inconclusive = no clear call, values can overlap the other calls
SARS 3CLpro inh = SARS-CoV 3CLpro protease inhibition | P0C6X7 | recombinant SARS-CoV 3CLpro, quenched FRET peptide cleavage | inhibition, % at 6 µM | actives 0.14% (n = 290,000); in the data active = inhibition above about 12%
BoNT F protease = blocks Botulinum neurotoxin F light chain protease. Multiplex microsphere protease cleavage assay, flow cytometry. inhibition, % at 10 µM. actives 0.22% (n = 360,000); in the data active = inhibition above about 35%, passing the limit was not always enough; inconclusive = no clear call, values can overlap the other calls
CCHF vOTU inh = blocks the CCHF virus ovarian tumor domain protease | actives 0.55% (n = 370,000) | AID 651958 | inhibition, % at 11.5 µM | CCHFV vOTU protease, Pep-AMC fluorescence; in the data active = inhibition above about 30%
Anthrax LF prot = blocks Bacillus anthracis lethal factor protease; actives 0.12% (n = 360,000); multiplex microsphere protease cleavage assay, LF; inhibition, % at 10 µM
Target sequence (P15917 whole entry, looked up): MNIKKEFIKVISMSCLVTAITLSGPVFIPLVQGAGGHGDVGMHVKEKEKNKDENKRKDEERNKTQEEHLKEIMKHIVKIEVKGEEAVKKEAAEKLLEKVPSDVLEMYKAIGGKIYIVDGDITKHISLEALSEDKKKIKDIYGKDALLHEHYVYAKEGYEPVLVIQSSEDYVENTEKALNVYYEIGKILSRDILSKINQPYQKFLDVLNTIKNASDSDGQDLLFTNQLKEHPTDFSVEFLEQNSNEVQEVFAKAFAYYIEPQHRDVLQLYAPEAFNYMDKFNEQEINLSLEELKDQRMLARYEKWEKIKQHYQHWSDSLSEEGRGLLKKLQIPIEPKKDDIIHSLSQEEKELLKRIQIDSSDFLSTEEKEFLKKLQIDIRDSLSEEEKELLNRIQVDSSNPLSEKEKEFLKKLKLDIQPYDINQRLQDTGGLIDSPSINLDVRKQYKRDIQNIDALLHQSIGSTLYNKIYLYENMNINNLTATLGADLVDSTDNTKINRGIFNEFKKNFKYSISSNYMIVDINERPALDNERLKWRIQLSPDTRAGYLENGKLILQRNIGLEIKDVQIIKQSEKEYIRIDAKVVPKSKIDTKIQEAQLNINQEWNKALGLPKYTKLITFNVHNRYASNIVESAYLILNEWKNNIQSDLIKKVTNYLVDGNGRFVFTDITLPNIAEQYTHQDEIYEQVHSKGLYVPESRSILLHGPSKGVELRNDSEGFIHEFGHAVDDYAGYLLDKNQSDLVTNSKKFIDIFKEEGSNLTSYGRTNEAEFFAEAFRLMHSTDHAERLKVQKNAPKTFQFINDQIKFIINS
BoNT-A LC inh2 = BoNT A light chain protease inhibition | multiplex microsphere protease substrate cleavage, flow cytometry | inhibition, % at 10 µM | actives 0.17% (n = 360,000)
Numbers stand for hits; n = inactive; u = inconclusive; x = not tested or not shown. In the library only some 3.9% were active in any assay of this set; here they are far more common. Rule as the data show it, unless noted: active = inhibition above about 30%; inconclusive = no clear call, values can overlap the other calls; inactive = below that.

SMILES	Autofluor counter	SARS 3CLpro inh	BoNT F protease	CCHF vOTU inh	Anthrax LF prot	BoNT-A LC inh2
CC1(C)Cc2nc3nc(SCC(=O)NCCc4ccccc4)n(-c4ccccc4)c(=O)c3cc2CO1	16362	n	n	n	n	n
COc1cccc(CNCC(O)(c2ccc(Cl)cc2)c2ccc(Cl)cc2)c1	23322	n	n	n	n	n
Cc1ccc(OCc2nnc(SCC(=O)Nc3ccc(OCc4ccccc4)cc3)n2-c2ccc(Cl)cc2)cc1	x	x	x	n	x	x
CN(CCO)c1cc(Sc2nc3ccccc3s2)c2nonc2c1[N+](=O)[O-]	21417	n	n	n	n	n
COC(=O)C1=C(C)NC(C)=C(C(=O)OC)C1/C=C/c1ccccc1	20052	n	n	n	n	n
CN(CC(=O)NC1CCCCC1)S(=O)(=O)c1ccc(Cl)cc1	n	n	n	n	n	n
COc1cccc(C(=O)N(Cc2ccccc2)Cc2cc3cc4c(cc3[nH]c2=O)OCCO4)c1	20933	n	n	n	n	n
CCOC(=O)/C(C(N)=NCCO)=C(/O)c1ccccc1	17067	n	n	n	n	n
COC(=O)[C@]12C[C@H](CC(=O)N3CCOCC3)C(=O)N(Cc3ccc4c(c3)OCO4)C1=C[C@H](COCc1ccccc1)O[C@@H]2C	x	x	x	n	x	x
COc1ccccc1Cc1c(C(C)(C)C)nc2cc(C)c(Br)c(C)n12	n	x	n	n	n	n
O=C(C1COc2ccccc2O1)N1CCN(S(=O)(=O)c2ccccc2)CC1 (centres undefined)	n	n	n	n	n	n
Cc1cc(=O)oc2cc(OC(C)C(=O)N3CCOCC3)ccc12 (centres undefined)	23796	n	n	n	n	n
O=C(NCCc1ccccn1)c1n[nH]c(=O)c2ccccc12	22070	n	n	n	n	n
CN1C(=O)C2(Nc3ccccc3-c3nc4ccccc4n32)c2ccccc21 (centres undefined)	23406	n	n	n	n	n
COc1ccc(NC(=O)NC2CCN(C(C)C)CC2)c(OC)c1	16455	n	n	n	n	u
Cc1cc(C)n2nc(SC(C)C(=O)N3CCC4(CC3)OCCO4)nc2n1 (centres undefined)	24597	n	n	n	n	u
CS(=O)(=O)N(CC(=O)NC1CCCC1)Cc1ccc(Cl)cc1	17349	n	n	n	n	n
Cc1cccc(Cn2c(NCCO)nc3c2c(=O)n(C)c(=O)n3C)c1	n	n	n	n	n	n
COc1cc(C(=O)N(Cc2ccccn2)CC2CCCO2)cc(OC)c1OC (centres undefined)	21493	n	n	n	n	n
O=C1CCCC(O)=C1C(C#Cc1ccccc1)C1=C(O)CCCC1=O	17723	n	n	x	n	n
Cc1cc2c(nc1C)CCCN2S(=O)(=O)c1ccc(C#N)cc1	x	x	x	n	x	x
COc1ccccc1CNC(=O)[C@@H]1CCCN1S(=O)(=O)c1ccccc1F	n	n	n	n	n	n
CN(CCc1ccccn1)C(=S)Nc1cccc(S(=O)(=O)N(C)C)c1	n	n	n	n	n	n
O=C(Nc1ccccc1N1CCOCC1)c1ccccc1[N+](=O)[O-]	24174	n	n	n	n	n
CC(C)C[C@H](NC(=O)N1CCN(c2ccccc2)CC1)C(=O)O	n	n	n	n	n	n
SMILES	Autofluor counter	SARS 3CLpro inh	BoNT F protease	CCHF vOTU inh	Anthrax LF prot	BoNT-A LC inh2
Cn1c(=O)c2c(nc(CN3CCN(c4ccccc4)CC3)n2Cc2c(F)cccc2Cl)n(C)c1=O	22170	n	n	n	n	u
Cc1ccc(C(=O)Nc2ccc(S(=O)(=O)N3CCc4ccccc43)cc2)o1	23775	n	n	n	n	u
Cc1noc(C)c1CSCC(=O)NCCN1C(=O)S/C(=C\c2ccccc2F)C1=O	n	x	n	n	n	n
O=C(CNC(=O)c1ccccc1F)OC(C(=O)Nc1cc(C(F)(F)F)ccc1Cl)c1ccccc1 (centres undefined)	22099	n	n	n	n	n
Cc1ccc(S(=O)(=O)N(CC(=O)N2CCCCCC2)c2ccccc2)cc1	n	n	n	n	n	n
C=CCN1C(=O)[C@@H](CC(=O)NCCCCc2ccccc2)[C@]2(C(=O)OC)CCCCC=C12	x	x	x	n	x	x
N#Cc1ccsc1NC(=O)CN1CCN(Cc2ccccc2)CC1	n	n	n	n	n	n
N#CCC[C@H]1CC[C@]2(CCCN(Cc3cccc4ccccc34)C2)O1	x	x	x	n	x	x
CCC(C(=O)NC1CCCC1)N(C(=O)Cn1nnc(-c2ccc(OC)c(OC)c2)n1)c1cccc(O)c1 (centres undefined)	n	n	n	n	n	n
O=C(Nc1ccc2c(c1)OCCO2)c1ccc(Br)c(S(=O)(=O)N2CCOCC2)c1	n	n	n	n	n	n
O=C(Cn1cnc2ccccc2c1=O)NCCCN1CCCC1=O	n	x	n	n	n	n
Cn1c(-c2cccc(Br)c2)cnc1NCc1cccnc1	23394	n	n	n	n	n
Cc1cccc(CN(CC(=O)N/N=C/c2ccco2)S(=O)(=O)c2ccc(Cl)cc2)c1	n	n	n	n	n	n
Cc1cccc(NC(=O)CNC(=O)CCNC(=O)c2ccc(C(C)(C)C)cc2)c1C	x	x	x	n	x	x
O=C(CC1Nc2ccccc2NC1=O)Nc1cc(Cl)cc(Cl)c1 (centres undefined)	22648	n	n	n	n	n
COc1ccc(-c2csc(NC(=O)C3=COCCO3)n2)cc1OC	n	x	n	n	n	n
Cc1ccc(NC(=O)c2noc(C(C)C)c2[N+](=O)[O-])cc1	n	n	n	n	n	n
O=C(CNC(=O)c1ccco1)OCC(=O)c1ccc2c(c1)CCCC2	17018	n	n	n	n	n
C=CCn1c(SCc2ccccc2)nc(O)cc1=O	n	n	n	n	n	n
NC(=O)CN1C(=O)C(O)(CC(=O)c2ccccc2O)c2ccccc21 (centres undefined)	n	16	n	n	n	n
CCc1ccc([C@@H]2C[C@H]3CN(Cc4ccccc4OC)C(=O)[C@]34CCCN24)cc1	24775	n	n	n	n	n
CCOC(=O)c1ccsc1NC(=O)c1ccco1	n	n	n	n	n	n
NC(=O)N/N=C/c1ccc([N+](=O)[O-])o1	n	x	n	n	n	n
O=C(CCc1nc(-c2ccccc2F)no1)NCCc1ccccc1F	x	x	x	n	x	x
Cc1ccc(N2CC(C(=O)Nc3cccnc3)CC2=O)cc1 (centres undefined)	23113	n	n	n	n	n
CC(N)C(=O)NC(C(=O)NC(C)C(=O)Nc1cccc2ccccc12)C(C)C (centres undefined)	n	x	n	n	n	n
COc1ccc(C(=O)N/C(=C/c2cccs2)C(=O)NCCCn2ccnc2)cc1OC	20263	n	n	n	n	n
CN1CCN(CCCNC(=O)c2nnc(Cc3c(F)cccc3Cl)o2)CC1	18850	n	n	n	n	n
COc1ccc(CCN2C(=O)CC(Sc3ncccc3C(=O)O)C2=O)cc1OC (centres undefined)	23415	n	n	n	n	n

Assay outcomes (PubChem BioAssay)
